According to PubChem BioAssay (NCI):
The panel holds about 79,000 compounds, 15% with a hit somewhere; the sample as a whole holds those more often. Active and inactive are the calls of the source. Cut-off read from the data, not from the text of the source: active = growth inhibition above about 70%; inactive = the rest.

What was measured:
[1] = NCI Yeast Anticancer Drug Screen. Data for the rad50 strain (AID 155);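 note: 0% = growth of vehicle-only cultures of the same strain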; conditions: S. cerevisiae rad50 strain growth inhibition, stronger effect = higher value
In short: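 Relative growth inhibition (compound vs vehicle) was measured in yeast with a defined repair-gene alteration.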

[2] = NCI Yeast Anticancer Drug Screen. Data for the mec2-1 strain (AID 157); conditions: S. cerevisiae mec2-1 strain, stronger effect = higher value
In short: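 Readout is yeast growth inhibition, normalised to vehicle-treated controls, in the mec2-1 strain exposed to compound.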

[3] = NCI Yeast Anticancer Drug Screen. Data for the sgs1 mgt1 strain (AID 161);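 note: 0% = growth of cultures given vehicle only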; conditions: S. cerevisiae sgs1 mgt1 strain, stronger effect = higher value
In short: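 Compounds are added to genetically altered yeast, and growth is compared with cultures given vehicle alone to give percent inhibition.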

[4] = NCI Yeast Anticancer Drug Screen. Data for the cln2 rad14 strain (AID 165);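 note: 0% = growth equal to vehicle treated cultures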; conditions: S. cerevisiae cln2 rad14 strain, stronger effect = higher value
In short: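 Relative to vehicle controls, growth inhibition of compound-treated cln2 rad14 yeast was recorded.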

[5] = NCI Yeast Anticancer Drug Screen. Data for the bub3 strain (AID 167); conditions: S. cerevisiae bub3 mutant strain, stronger effect = higher value
In short: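 Screening used yeast with an engineered genetic alteration affecting cell cycle control. Compound-exposed cultures were compared with vehicle cultures, and reduced growth was taken as inhibition.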

[6] = NCI Yeast Anticancer Drug Screen. Data for the mlh1 rad18 strain (AID 175); conditions: S. cerevisiae mlh1 rad18 strain growth inhibition, stronger effect = higher value
In short: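 Test agents were incubated with a yeast strain of defined genotype (DNA damage repair defect). Inhibition of growth was derived by comparison with vehicle-exposed cultures.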

[7] = at 5.0 µM (retest, dose inferred, filed as 0.5)
[8] = at 50.0 µM (retest, dose inferred, filed as 5.0)

Measured: growth inhibition

Cc1ccc(-c2n[nH]c(=O)n2/N=C\c2ccccc2)cc1
inactive: [1]; [7] 21% | [1]; [8] 38% | [1]; at 50.0 µM 40.9% | [2]; [7] 18% | [2]; [8] 25% | [2]; at 50.0 µM 21.9% | [3]; [7] 28% | [3]; [8] 39% | [3]; at 50.0 µM 50.1% | [4]; [7] 12% | [4]; [8] 31% | [4]; at 50.0 µM 15.2% | [5]; [7] 4% | [5]; [8] 23% | [5]; at 50.0 µM 23% | [6]; [7] 17% | [6]; [8] 44% | [6]; at 50.0 µM 59%

Clc1ccc2nc3ccccc3nc2c1
inactive: [1]; [7] -31% | [2]; [7] 26% | [2]; [8] 67% | [3]; [7] -5% | [4]; [7] -9% | [5]; [7] 21% | [6]; [7] -4%
active: [1]; [8] 96% | [1]; at 50.0 µM 94.7% | [2]; at 50.0 µM 86.8% | [3]; [8] 81% | [3]; at 50.0 µM 79.6% | [4]; [8] 79% | [4]; at 50.0 µM 80.7% | [5]; [8] 78% | [5]; at 50.0 µM 92.3% | [6]; [8] 94% | [6]; at 50.0 µM 93.8%

O=C(O)c1nc2cc(C(F)(F)F)ccc2nc1Nc1ccc(F)cc1
inactive: [1]; [7] 32% | [1]; [8] 64% | [1]; at 50.0 µM 64% | [2]; [7] 23% | [2]; [8] 66% | [2]; at 50.0 µM 68.2% | [3]; [7] 23% | [3]; [8] 60% | [4]; [7] 20% | [4]; [8] 57% | [5]; [7] 31% | [5]; [8] 60% | [6]; [7] 30% | [6]; at 50.0 µM 42.9%
active: [3]; at 50.0 µM 74.7% | [4]; at 50.0 µM 79.7% | [5]; at 50.0 µM 74.7% | [6]; [8] 75%

S=C(Nc1ccc2cn[nH]c2c1)Nc1ccc2cn[nH]c2c1
inactive: [1]; [7] 7% | [1]; [8] 46% | [2]; [7] 16% | [2]; [8] 0% | [2]; at 50.0 µM -12.9% | [3]; [7] -5% | [3]; [8] 5% | [3]; at 50.0 µM 30.9% | [4]; [7] -25% | [4]; [8] 2% | [4]; at 50.0 µM -1.15% | [5]; [7] 7% | [5]; [8] 1% | [5]; at 50.0 µM 40% | [6]; [7] 2% | [6]; [8] 17% | [6]; at 50.0 µM 41.9%
active: [1]; at 50.0 µM 79.1%

CCCC(=O)Oc1ccc(-c2ccc(Br)cc2)cc1
inactive: [1]; [7] 4% | [2]; [7] 11% | [3]; [7] 3% | [4]; [7] -6% | [5]; [7] 39% | [6]; [7] -7%
active: [1]; [8] 93% | [1]; at 50.0 µM 92.8% | [2]; [8] 93% | [2]; at 50.0 µM 93.6% | [3]; [8] 88% | [3]; at 50.0 µM 88.8% | [4]; [8] 93% | [4]; at 50.0 µM 90.2% | [5]; [8] 95% | [5]; at 50.0 µM 89.8% | [6]; [8] 94% | [6]; at 50.0 µM 95.8%

CC1CCCC(CCN(C)CCC2CCCCC2)CC1 (configuration not stated)
inactive: [1]; [7] 21% | [2]; [7] 9% | [3]; [7] 35% | [4]; [7] 21% | [5]; [7] 7% | [6]; [7] 45%
active: [1]; [8] 98% | [1]; at 50.0 µM 99.3% | [2]; [8] 99% | [2]; at 50.0 µM 99.2% | [3]; [8] 99% | [3]; at 50.0 µM 99.4% | [4]; [8] 97% | [4]; at 50.0 µM 99.1% | [5]; [8] 79% | [5]; at 50.0 µM 99% | [6]; [8] 98% | [6]; at 50.0 µM 99.1%

CSC(=S)N/N=C/c1cccc(C)n1
inactive: [1]; [7] 13% | [2]; [7] 5% | [2]; [8] 60% | [3]; [7] 3% | [3]; [8] 69% | [3]; at 50.0 µM 66.2% | [4]; [7] -8% | [4]; [8] 26% | [4]; at 50.0 µM 67.7% | [5]; [7] 1% | [6]; [7] 30%
active: [1]; [8] 71% | [1]; at 50.0 µM 95.1% | [2]; at 50.0 µM 82.1% | [5]; [8] 72% | [5]; at 50.0 µM 86.8% | [6]; [8] 80% | [6]; at 50.0 µM 82.6%

CC(C)COC(=O)C1C2C=CC(CC2)C1C(=O)OCC(C)C (configuration not stated)
inactive: [1]; [7] -13% | [1]; [8] 30% | [1]; at 50.0 µM 30.1% | [2]; [7] -4% | [2]; at 50.0 µM 18% | [3]; [7] -1% | [3]; [8] 19% | [3]; at 50.0 µM 29.6% | [4]; [7] -11% | [4]; [8] 55% | [4]; at 50.0 µM 4.6% | [5]; [7] 0% | [5]; at 50.0 µM 40.5% | [6]; [7] -3% | [6]; at 50.0 µM 46.5%
active: [2]; [8] 79% | [5]; [8] 82% | [6]; [8] 86%

O=C1O/C(=C(\Cc2ccccc2)c2ccccc2)N(c2ccccc2)C1=O
inactive: [1]; [7] 5% | [1]; [8] 30% | [1]; at 50.0 µM 69.2% | [2]; [7] -6% | [2]; [8] 23% | [2]; at 50.0 µM 18.6% | [3]; [7] 0% | [3]; [8] 28% | [3]; at 50.0 µM 22.9% | [4]; [7] -5% | [4]; [8] -9% | [4]; at 50.0 µM -30.2% | [5]; [7] 0% | [5]; [8] 13% | [5]; at 50.0 µM 14.9% | [6]; [7] -6% | [6]; [8] 21% | [6]; at 50.0 µM 28.8%
